Screening results deposited in PubChem BioAssay by National Center for Advancing Translational Sciences (NCATS).
IL-1B inflam inh = inhibitors of inflammasome signaling (IL-1 beta secretion). 360,000 compounds, 4.7% hits. THP-1 LPS/ATP IL-1B secretion, AlphaLISA, 16 h; hits give low values. activity change, % at 57.5 µM; in the data active = activity change below about -50%; inconclusive = mostly about -30% to -49%
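THP-1 cells pretreated 1 hr with compounds (up to 57.5 uM final), then stimulated with LPS (250 ng/mL final) plus ATP (1.25 mM final); secreted IL-1B measured by AlphaLISA after 16 hr, decreased signal indicating inhibition.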
KB-3-1 tox = KB-3-1 parental cell cytotoxicity | KB-3-1 viability, CellTiter-Glo ATP luminescence, 72 h | Potency, µM (doses to about 46.1 µM), actives largely listed as cytotoxic | 400,000 compounds, 1.4% hits | AID 1347075; note: nearly all actives have a fitted effect of over 60% in size
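Using CellTiter-Glo luminescence, growth of non-resistant KB-3-1 adenocarcinoma cells is assessed 72 h after pin-tool compound addition at 37 °C. Normalized responses across the concentration series yield fitted curves.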
KB-V1 cytotox = kills drug-selected multidrug resistant KB-V1 cells; KB-V1 MDR cells viability, CellTiter-Glo, 72 h; Potency, µM (series often up to 46.1 µM), usual class: cytotoxic; 400,000 compounds, 3.4% hits; AID 1347076; note: nearly all actives have a fitted effect of over 60% in size
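Cytotoxicity toward P-gp-expressing KB-V1 cells was determined as loss of CellTiter-Glo luminescence after 72 h at 37 degrees C. Compounds were tested in quantitative HTS format across a concentration range, with curves fitted to normalized data.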
MCF10A rerep = inducers of DNA re-replication in MCF 10A breast cells. MCF 10A DNA re-replication, Hoechst nuclear intensity, 48 h. Potency, µM (highest dose often 46.1 µM), usual class: activators. AID 624296. 350,000 compounds, 2.9% hits; note: nearly all actives have a fitted effect of over 50% in size
SW480 rerep = DNA re-replication induction in SW480 cells; SW480 DNA re-replication, Hoechst DNA content imaging, 48 h; Potency, µM (doses to about 46.1 µM), actives largely listed as activators; 340,000 compounds, 1.8% hits; note: nearly all actives have a fitted effect of over 55% in size
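Hoechst fluorescence of nuclei (405 nm excitation, 500-530 nm emission) measured by plate-scanning imager after 48 hr compound exposure at 37 C; re-replication scored as increased number of nuclei with elevated intensity.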
Large screens that a line does not name were inactive. Most compounds without a hit are left out; they make up all but 9.9% or so of the library. Unless noted, calls come from the whole dose curve; as a rule, active = well fitted curve in the direction sought with a large enough effect; inconclusive = small, poorly fitted or top-dose-only effect, or another doubt; inactive = no such curve, though single readings can be large; an effect the other way counts as inactive or inconclusive.

Cc1c(N=Cc2ccco2)c(=O)n(-c2ccccc2)n1C	none
O=C(CCCCCNc1nc(=S)[nH]c2ccccc12)NCCc1c[nH]c2ccccc12	IL-1B inflam inh -78, KB-V1 cytotox inconclusive, MCF10A rerep inconclusive
COc1ccc(N2CCN(C(=O)c3cn(CC4CCCCC4)nn3)CC2)cc1	none
O=c1/c(=C/c2ccccn2)sc2n1CN(c1ccccc1)CN=2	SW480 rerep inconclusive
Cc1noc(C)c1CSCC(=O)N1CCN(c2ccc(F)cc2)CC1	KB-3-1 tox inconclusive, KB-V1 cytotox 2.91µM
CCOc1ccc(C(=O)N2CC(=O)Nc3ccc(C)cc3C2c2ccc(F)cc2)cc1OCC (stereo not given)	none (no result: IL-1B inflam inh, MCF10A rerep, SW480 rerep)
CCCCN(C(=O)NC(=O)Nc1nc2ccc(OC)cc2s1)S(C)(=O)=O	KB-3-1 tox inconclusive, KB-V1 cytotox 9.2µM, SW480 rerep inconclusive
Cc1cc(C)c(S(C)(=O)=O)c(NN)n1	IL-1B inflam inh -62
COCCn1c(N)c(C(=O)NCc2cccs2)c2nc3ccccc3nc21	IL-1B inflam inh inconclusive, KB-3-1 tox inconclusive, KB-V1 cytotox inconclusive, MCF10A rerep 8.2µM, SW480 rerep inconclusive
CC(C)C(=O)Nc1cccc(COc2cccc(CN(Cc3ccccc3)C(=O)OC(C)(C)C)c2)c1	KB-3-1 tox inconclusive, KB-V1 cytotox inconclusive, MCF10A rerep 1.8µM
Cc1cc(Cl)ccc1OCC(=O)NCC(c1cccs1)N1CCOCC1 (stereo not given)	IL-1B inflam inh inconclusive, KB-3-1 tox inconclusive, KB-V1 cytotox 7.3µM
COc1ccc(N2CCN(C(=O)CSc3nc(C)cs3)CC2)cc1	SW480 rerep 18µM
CCOC(=O)C1CCN(CC(=O)c2ccc(O)c(C)c2O)CC1	none
Cc1nn(-c2ccccc2)c(C)c1NC(=O)COc1ccc(C#N)cc1	KB-V1 cytotox 18.4µM, MCF10A rerep inconclusive
Cc1nn(CC(C)C(=O)N2CCN(S(=O)(=O)c3ccc(Cl)cc3)CC2)c(C)c1C (stereo not given)	KB-V1 cytotox 21µM
COC(=O)CCC(=O)NC(=S)Nc1ccc(S(=O)(=O)Nc2cc(OC)nc(OC)n2)cc1	SW480 rerep 2.6µM
CC1CN(CC(=O)Nc2cccc(C(=O)Nc3cccc(C(F)(F)F)c3)c2)CC(C)O1 (stereo not given)	MCF10A rerep inconclusive, SW480 rerep inconclusive
O=C(c1cnn2c(C(F)F)cc(-c3ccccc3)nc12)N1CCOCC1	none
COc1ccc(/C=C2\Sc3ccc(C(=O)N4CCCC4)cc3N(C)C2=O)cc1OC	SW480 rerep 4µM
CCC(=O)N1CCN(c2ccc(NC(=O)c3ccc([N+](=O)[O-])o3)cc2)CC1	IL-1B inflam inh -103, KB-3-1 tox inconclusive, KB-V1 cytotox inconclusive
Cc1nc(SCC(=O)Nc2ccccc2Cl)c2c(C)c(C)sc2n1	KB-3-1 tox inconclusive, MCF10A rerep 23.1µM
Cc1cc(C)n2nc(SCC(=O)N3CCN(c4ccc(F)cc4)CC3)nc2n1	none
CCC(=O)N1CCc2cc(Br)cc(S(=O)(=O)CCC(=O)Nc3ccc(Cl)cc3)c21	none (no result: IL-1B inflam inh, MCF10A rerep, SW480 rerep)
O=C1CCc2cc([S+](=O)([O-])NC3CCOCC3)ccc2N1	none (no result: IL-1B inflam inh, MCF10A rerep, SW480 rerep)
Cc1ccc(CNC(=O)c2nnn(CC(=O)Nc3cc(C)cc(C)c3)c2N)cc1	none
O=C(O)c1cccc(N/N=C/c2sc(N3CCOCC3)nc2-c2ccccc2)c1	MCF10A rerep inconclusive, SW480 rerep inconclusive
Cc1ccc(-n2c(C)cc(C(=O)COc3c(CO)cc(F)cc3CO)c2C)cc1C	IL-1B inflam inh inconclusive, KB-V1 cytotox 7.3µM, MCF10A rerep inconclusive
COc1ccc(-c2noc(CCCC(=O)NCC3CCCO3)n2)cc1 (stereo not given)	none
CC(C)Cn1c(=O)c(CCC(=O)Nc2ccc(N3CCOCC3)cc2)nc2cc(Cl)ccc21	none
CN(C)CCCNC(=O)c1cc(C(=O)c2cccc(Cl)c2Cl)c[nH]1	IL-1B inflam inh -58.1, SW480 rerep inconclusive
COc1ccc(OCCN2CCC(C(=O)NC(C)c3cccc4ccccc34)CC2)cc1 (stereo not given)	none (no result: MCF10A rerep, SW480 rerep)
